Out of some 310,000 compounds screened, about 14,000 (4.5%) showed an effect of 50% or more. Effects have a minus sign here. The sample holds strong results, similar compounds and a random draw of the others, so the mix is not that of the screen.
Target: human ether-à-go-go-related gene (hERG) potassium channel (human, UniProt Q12809)
Assay: primary screen, population patch clamp on CHO cells stably expressing hERG; higher = less effect of the substance
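Further: peak tail current of the secondary pulse compared with the same well before compound.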

human ether-à-go-go-related gene (hERG) potassium channel, sequence (Q12809 whole entry, looked up): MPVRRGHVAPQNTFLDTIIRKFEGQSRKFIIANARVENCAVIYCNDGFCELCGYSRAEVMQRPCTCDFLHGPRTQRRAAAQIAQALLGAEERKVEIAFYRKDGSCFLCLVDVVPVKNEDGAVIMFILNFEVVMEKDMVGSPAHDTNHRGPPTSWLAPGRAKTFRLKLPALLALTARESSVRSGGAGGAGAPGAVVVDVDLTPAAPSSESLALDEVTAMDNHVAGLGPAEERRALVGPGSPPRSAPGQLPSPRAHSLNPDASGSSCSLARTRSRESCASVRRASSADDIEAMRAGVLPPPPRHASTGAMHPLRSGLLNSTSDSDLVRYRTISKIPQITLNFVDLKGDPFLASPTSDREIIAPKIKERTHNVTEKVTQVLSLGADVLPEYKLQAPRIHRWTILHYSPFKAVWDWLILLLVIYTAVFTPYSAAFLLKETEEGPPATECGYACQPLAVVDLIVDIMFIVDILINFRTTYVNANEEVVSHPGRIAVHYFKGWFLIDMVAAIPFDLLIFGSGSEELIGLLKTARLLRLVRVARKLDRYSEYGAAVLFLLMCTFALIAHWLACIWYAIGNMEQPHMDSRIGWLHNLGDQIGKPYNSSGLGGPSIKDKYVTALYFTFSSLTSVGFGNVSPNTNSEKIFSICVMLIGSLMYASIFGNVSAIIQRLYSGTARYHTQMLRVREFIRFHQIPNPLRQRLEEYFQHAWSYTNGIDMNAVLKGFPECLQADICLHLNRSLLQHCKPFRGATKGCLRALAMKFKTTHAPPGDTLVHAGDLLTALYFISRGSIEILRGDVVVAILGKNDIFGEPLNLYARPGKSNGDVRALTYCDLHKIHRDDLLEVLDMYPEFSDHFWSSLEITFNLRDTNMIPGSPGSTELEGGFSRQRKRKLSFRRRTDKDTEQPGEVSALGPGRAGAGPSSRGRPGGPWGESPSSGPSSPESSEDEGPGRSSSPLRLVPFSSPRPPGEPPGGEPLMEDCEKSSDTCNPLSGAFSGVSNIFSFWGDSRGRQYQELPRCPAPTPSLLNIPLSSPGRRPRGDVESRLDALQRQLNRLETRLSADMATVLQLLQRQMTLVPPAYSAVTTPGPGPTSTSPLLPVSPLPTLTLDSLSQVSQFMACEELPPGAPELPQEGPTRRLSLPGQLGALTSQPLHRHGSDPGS

SMILES | hERG current change (%, negative = inhibition) at 10uM
CN1CCN(c2nc(-c3ccco3)cc(C(F)(F)F)n2)CC1 | -62.8%
Cc1c(C(C)NC(=O)c2cc(COc3cccc4cnccc34)on2)cnn1C (stereo not shown) | -55.6%
CC(=O)N1CCN(c2ccccc2NC(=O)Cc2ccc(Cl)cc2)CC1 | -64.8%
Cc1csc(=O)n1CCC(=O)OCC(=O)c1ccc(Br)cc1 | -18.4%
CC(C)C(=O)NC(c1cccs1)c1cc([N+](=O)[O-])c2cccnc2c1O (stereo not shown) | 31.7%
O=C(/C=C/c1ccccc1Cl)N1CCN(c2ncccn2)CC1 | -32.4%
CC1CCC(NC(=O)c2cc(C3CC3)nn2-c2ccccc2)CC1 (stereo not shown) | -34.9%
CCCCN(C)C(=O)c1nc2ccccn2c1CN1CCC[C@H]1CO | 3.21%
Br.Cn1c(=N)n(CC(=O)c2ccccc2)c2ccccc21 | -12.4%
COc1cc(CN2CCN(Cc3ccccc3C(F)(F)F)CC2)cc(OC)c1OC.O=C(O)C(=O)O | -8.28%
Cc1ccc(OCCOC(=O)c2nc3nccc(C)n3n2)cc1 | -18.4%
Cc1cccc(N2CCN(C(=O)C3CCCN(S(=O)(=O)c4c(C)noc4C)C3)CC2)c1C (stereo not shown) | -22.3%
CC(=O)NC(=O)COC(=O)c1ccc2ncsc2c1 | 18.5%
CCN(CC)C(=O)/C(=C/c1ccc2c(c1)OCO2)NC(=O)c1ccc(Br)cc1 | -70.5%
CCCCN1C(Nc2ccccc2)=NC[C@@H]1C | 14.4%
Cn1c(-c2ccc(F)cc2)cnc1SCC(=O)N1CCCc2ccccc21 | -24.8%
CCOC(=O)c1sc(NC(=O)c2sc(C)nc2C)nc1C | -4.49%
O=C(Cc1ccc([N+](=O)[O-])cc1)N1CCCCCC1 | -21.9%
CC1CCN(CC(O)COCCOc2ccc(Br)cc2)CC1.Cl (stereo not shown) | -64.3%
Cc1n[nH]c(=O)c2c(NC(=O)CSc3nc4ccccc4c(=O)n3C(C)C)oc(C)c12 | -27%
CON(C)c1nc(Oc2ccc(=O)[nH]n2)nc(N(C)C)n1 | -9.3%
Cc1ccc(S(=O)(=O)N2CCC(C(=O)OCc3ccc([N+](=O)[O-])cc3)CC2)cc1 | -69.8%
Br.O=C(CN1C2=NCCCN2c2ccccc21)c1ccc([N+](=O)[O-])cc1 | -75.1%

SMILES | hERG current change (%, negative = inhibition) at 10uM
COc1ccc(NC(=O)c2nnn(CC(=O)Nc3ccccc3OC)c2N)c(OC)c1 | 0.272%
COc1ccc(CNC(=O)C2CCN(S(=O)(=O)c3cccnc3)CC2)cc1 | 12.9%
CCOC(=O)C(Cc1ccc(OC)c([N+](=O)[O-])c1)NC(=O)CCC(=O)Nc1ccc(OC)cc1 (stereo not shown) | 1.35%
COc1ccc(C2C3=C(CCCC3=O)N(CC(=O)O)C3=C2C(=O)CCC3)cc1Cl | 23.8%
CN(Cc1ccccc1O)CC1CCCN(CCc2ccc(Cl)cc2)C1 (stereo not shown) | -76.1%
COc1cc(OC)c(OC)cc1CNC(=O)c1ccc(S(=O)(=O)N2CC(C)OC(C)C2)cc1 (stereo not shown) | -11%
CC1=C(C(=O)Nc2ccc(F)cc2)C(c2ccc(C)o2)C2=C(CC(C)(C)CC2=O)N1 (stereo not shown) | -7.85%
CCOc1cccc2sc(N(CCN(C)C)C(=O)c3cc4ccccc4cc3OC)nc12.Cl | -68.1%
CC(C#N)Sc1ncnc2sc3c(c12)CCC3 (stereo not shown) | 0.835%
CN1CCN(c2ccccc2NC(=O)c2ccc(-c3cccc([N+](=O)[O-])c3)o2)CC1 | -51.8%
Cc1ccc(S(=O)(=O)Nc2cc(C(=O)NCCN(C)C)ccc2N2CCCCC2)cc1 | -36.8%
O=c1c2cc([N+](=O)[O-])cc([N+](=O)[O-])c2[nH]n1-c1ccccc1 | 17.2%
O=C(O)C(=O)O.c1ccc(-c2ccccc2OCCOCCN2CCOCC2)cc1 | 6.15%
CN(c1cccc(NC(=O)CCSc2ccccc2)c1)S(C)(=O)=O | -28.8%
COc1cc(C(=O)NC2CCCCC2)ccc1OC1CCN(C(C)=O)CC1 | 7.63%
CCN1CCN(c2nc(-c3ccccc3)c3ccccc3n2)CC1 | -71.2%
Cc1ccc(NC(=O)c2sc3nc4c(c(-c5ccco5)c3c2N)CCC4)cc1 | 11.6%
CCCCN1C(=O)C(=O)N(CC(=O)Nc2sc(CC)cc2C(=O)OCC)C1=O | -10%
COc1cc(SC)ccc1C(=O)N(CC(=O)Nc1ccccc1Br)Cc1ccco1 | -10.4%
O=C(O)c1cc(-c2ccccc2)nn1CC1CC(c2cccnc2)=NO1 (stereo not shown) | 6.86%
O=C(CC1SC(N2CCCCC2)=NC1=O)Nc1cccc(C(F)(F)F)c1 (stereo not shown) | 12.3%
COc1cc(OC)cc(-c2nc3ccccc3c(=O)n2OC(=O)c2ccccc2C)c1 | 10.6%
O=C(CSc1nnc(COc2cccc3cccnc23)o1)N1CCN(C(=O)c2ccco2)CC1 | 0.452%

SMILES | hERG current change (%, negative = inhibition) at 10uM
CCc1cccc(NC(=O)COc2ccccc2)c1 | -8.01%
COc1cc(CN2CCC(n3nccc3NC(=O)CCCc3ccccc3)CC2)ccc1F | -66.5%
CCOC(=O)CC(NS(=O)(=O)c1ccc2[nH]cc(C(=O)O)c(=O)c2c1)c1ccc(OCC)c(OC)c1 (stereo not shown) | -1.02%
CCc1c(C)n([O-])c2c([n+]1=O)CCC2 | 13.1%
O=C(c1ccc2nccnc2c1)N1CCCC(N2CCN(c3ccc(F)cc3)CC2)C1 (stereo not shown) | -9.66%
CN(c1ccccc1)S(=O)(=O)c1ccc(C(=O)NCC(c2ccco2)N2CCCCC2)cc1 (stereo not shown) | -12.1%
CC1CCN(C(=O)c2[nH]cnc2C(=O)N2CCN(C(=O)OC(C)(C)C)CC2)CC1 | 19%
CN(CC(=O)NCCCN1CCOCC1)S(=O)(=O)c1ccc(F)cc1 | 15.4%
CCCCc1nc(NCc2ccccc2)c(C#N)c2c1COC(C)(C)C2 | 12.9%
O=C(C[n+]1cc(-c2ccc(Cl)cc2)n2c1CCC2)N1c2ccccc2Sc2ccccc21.[Cl-] | -22.1%
CCCC1(c2ccccc2)NC(=O)N(CC(=O)N(C)Cc2c(F)cccc2Cl)C1=O (stereo not shown) | -2.69%
NC(=O)CC(NC(=O)c1cccc(Br)c1)c1ccc(NC2CCN(Cc3ccccc3)CC2)c([N+](=O)[O-])c1 (stereo not shown) | 6.8%
CCOC(=O)Cn1c(=O)c2c(nc(N3CCOCC3)n2C)n(C)c1=O | -4.47%
S=C(NC1CCCC1)N1CCN(c2ncccn2)CC1 | -19.3%
CCN(CC)CCOCCOC(=O)C(CC)(CC)c1ccccc1 | -9.35%
COc1cccc(CNc2ccccc2O)c1OCc1ccccc1F | -1.17%
O=C(c1ccc(Cl)c(S(=O)(=O)N2CCCCCC2)c1)N1CCCCC1 | -20.7%
CC(C)C(NC(=O)C1CCCCC1)C(=O)N1CCN(c2ccc(F)cc2)CC1 (stereo not shown) | -55.7%
Cc1ccc(/C=C2\SC(=S)N(c3cccnc3)C2=O)o1 | 6.67%
COC(=O)c1ccccc1NC(=O)c1cc[n+](C)cc1 | 11.8%
Cc1ccc(NC(=O)N2CCC(C(=O)NCc3ccc(F)cc3)CC2)cc1 | -52.2%
O=C(O)C(=O)O.c1ccc(-c2ccccc2OCCN2CCCCC2)cc1 | -45.9%
O=C(NCc1ccccc1)c1cc2ccccc2o1 | -4.68%

SMILES | hERG current change (%, negative = inhibition) at 10uM
CCN(CC)CCn1c(C)nc2c(sc3nc4c(cc32)COC(C)(C)C4)c1=O | -22.3%
CCCN1CCC(=O)N(CCO)CC1 | -3.79%
Cc1ccc(C(=O)N2CCN(c3nc4ccccc4n3C)CC2)cc1 | -70.3%
O=C(CSc1ccc(-c2ccco2)nn1)NCc1ccccc1Cl | -49.1%
CCC(=O)c1ccc(OCC(=O)N2CCN(c3ccccn3)CC2)cc1 | -31.5%
O=C(/C=C/c1ccco1)NCCCN1CCN(CCCNC(=O)/C=C/c2ccco2)CC1 | -43.5%
COc1ccc(Br)cc1CN1C(=O)NC2(CCCCCC2)C1=O | 10.4%
O=C(C1=C[C@H](C2CCCCC2)C[C@H](OCc2ccc(CO)cc2)O1)N1CCN(Cc2ccc3c(c2)OCO3)CC1 | -18.3%
CCCCCCn1c(=O)c(F)cn(Cc2ccc(OC)c([N+](=O)[O-])c2)c1=O | -40.3%
O=C(C[n+]1ccc2c(c1)nnn2-c1ccccc1)c1ccc(Cl)cc1.[Br-] | -69%
Cc1cccc(OCC(=O)Nc2ccccc2N2CCCCC2)c1 | 2.17%
COc1ccc(C(=O)NC(=S)SCC(=O)O)cc1 | 21.8%
O=C(CSc1ccccc1)OCC(=O)N1CCN(C(=O)c2ccco2)CC1 | -27%
CCOC(=O)C1(CCCc2ccccc2)CCN(C(=O)CCCn2cncn2)CC1 | -44.1%
Cn1cc(/C(Cc2ccccc2)=N\O)c2ccccc21 | 4.78%
CCN1CCN(c2cc(C)c3cc(NC(=S)N4CCCC4)ccc3n2)CC1 | -15.9%
COc1ccc(OCc2cc(C(=O)NC(C)Cc3cnccn3)no2)c(Cl)c1 (stereo not shown) | -4.5%
CC(C)(C)N1CC(c2nc3ccccc3n2CCOc2ccccc2)CC1=O (stereo not shown) | -26.1%
CCN1CCCC1CNS(=O)(=O)c1ccc(F)c(Cl)c1 (stereo not shown) | 9.12%
COc1cccc(C(=O)C2CN(c3ccccc3)CC2c2ccc(Cl)cc2)c1 (stereo not shown) | 5.04%
Cc1cc2nc(C)n(CCCNC(=O)Nc3ccc(C#N)cc3)c2cc1C | -34%
Cn1nc(C(F)(F)F)c(-c2ccccc2)c1NC(=O)c1ccco1 | -3.07%

From paper PMC4336329 (PLoS ONE, 2015)
